In all, about 360,000 compounds went through this assay and about 1,400 (0.39%) were called active. The full list was thinned out, with actives kept by preference. Unmarked numbers belong to inactive results. Rule as the data show it: active = inhibition above about 5% (passing the limit was not always enough); inactive = the rest.
These compounds were tested against Tyrosine-protein kinase ABL1 (Homo sapiens) + Ras and Rab interactor 1 (Homo sapiens) (UniProt P00519+Q13671) (assay: inhibitors of Rin1-Abl protein binding, primary screen, biochemical, TR-FRET (AID 588664)). Conditions: at 7.35 µM, active compounds read high.
Tyrosine-protein kinase ABL1 (Homo sapiens) + Ras and Rab interactor 1 (Homo sapiens), sequence (P00519 whole entry, looked up): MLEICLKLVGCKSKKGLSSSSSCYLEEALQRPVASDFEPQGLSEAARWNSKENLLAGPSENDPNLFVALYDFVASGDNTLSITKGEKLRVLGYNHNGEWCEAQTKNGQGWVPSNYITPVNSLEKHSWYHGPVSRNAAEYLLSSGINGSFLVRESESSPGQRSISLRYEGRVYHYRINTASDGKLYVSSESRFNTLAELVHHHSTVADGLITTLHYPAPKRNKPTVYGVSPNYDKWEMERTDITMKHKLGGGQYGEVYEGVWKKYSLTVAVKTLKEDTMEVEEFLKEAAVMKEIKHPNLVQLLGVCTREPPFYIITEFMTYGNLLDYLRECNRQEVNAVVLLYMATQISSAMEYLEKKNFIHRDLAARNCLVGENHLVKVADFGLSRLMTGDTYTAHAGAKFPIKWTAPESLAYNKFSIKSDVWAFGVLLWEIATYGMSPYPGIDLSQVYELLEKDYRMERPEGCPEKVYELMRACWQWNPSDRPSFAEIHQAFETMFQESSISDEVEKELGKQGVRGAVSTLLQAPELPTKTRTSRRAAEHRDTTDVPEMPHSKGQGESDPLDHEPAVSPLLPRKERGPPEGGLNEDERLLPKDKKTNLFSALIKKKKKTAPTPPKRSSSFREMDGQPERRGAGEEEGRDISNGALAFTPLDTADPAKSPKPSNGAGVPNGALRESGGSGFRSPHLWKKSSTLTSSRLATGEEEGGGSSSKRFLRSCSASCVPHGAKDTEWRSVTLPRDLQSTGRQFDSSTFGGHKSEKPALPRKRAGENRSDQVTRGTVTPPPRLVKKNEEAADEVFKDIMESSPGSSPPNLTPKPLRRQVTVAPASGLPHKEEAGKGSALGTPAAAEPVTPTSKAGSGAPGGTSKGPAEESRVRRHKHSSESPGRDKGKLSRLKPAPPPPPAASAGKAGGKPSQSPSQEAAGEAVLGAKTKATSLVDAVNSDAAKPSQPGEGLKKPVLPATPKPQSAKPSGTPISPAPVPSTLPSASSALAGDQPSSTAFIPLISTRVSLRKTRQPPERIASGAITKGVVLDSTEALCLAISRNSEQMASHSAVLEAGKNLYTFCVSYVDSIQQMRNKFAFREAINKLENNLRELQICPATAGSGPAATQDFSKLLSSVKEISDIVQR
Tyrosine-protein kinase ABL1 (Homo sapiens) + Ras and Rab interactor 1 (Homo sapiens), sequence (Q13671 whole entry, looked up): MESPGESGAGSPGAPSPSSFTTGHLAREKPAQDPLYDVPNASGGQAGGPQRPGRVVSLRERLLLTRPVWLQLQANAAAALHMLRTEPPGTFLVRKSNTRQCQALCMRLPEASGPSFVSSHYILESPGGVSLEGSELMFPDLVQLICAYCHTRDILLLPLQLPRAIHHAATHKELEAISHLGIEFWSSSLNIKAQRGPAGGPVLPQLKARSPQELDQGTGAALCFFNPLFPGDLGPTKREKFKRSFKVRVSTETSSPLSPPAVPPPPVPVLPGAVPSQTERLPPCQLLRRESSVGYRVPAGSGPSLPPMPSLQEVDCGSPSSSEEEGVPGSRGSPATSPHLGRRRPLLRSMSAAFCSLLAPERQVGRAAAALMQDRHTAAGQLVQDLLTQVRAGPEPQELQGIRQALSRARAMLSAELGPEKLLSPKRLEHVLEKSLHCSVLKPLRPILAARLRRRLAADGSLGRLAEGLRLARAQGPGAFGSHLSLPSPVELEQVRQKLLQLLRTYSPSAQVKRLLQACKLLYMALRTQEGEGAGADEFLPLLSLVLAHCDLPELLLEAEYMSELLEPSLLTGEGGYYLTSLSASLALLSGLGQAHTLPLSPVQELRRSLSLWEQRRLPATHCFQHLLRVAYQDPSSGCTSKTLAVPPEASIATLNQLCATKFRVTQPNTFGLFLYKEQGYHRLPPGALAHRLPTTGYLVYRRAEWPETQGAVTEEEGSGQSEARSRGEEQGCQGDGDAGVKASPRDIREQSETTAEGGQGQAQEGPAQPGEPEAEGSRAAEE

Structure (SMILES) | inhibition
COc1ccc2[nH]c3c(c2c1)CCN[C@H]3C | -0.17%
O=c1[nH]c2ccccc2n1C1CCN(C(c2ccccc2)c2nnnn2Cc2ccccc2)CC1 (stereo not given) | -0.41%
COc1ccc(-n2nnnc2C(c2cccc3ccccc23)N2CCC(n3c(=O)[nH]c4ccccc43)CC2)cc1 (stereo not given) | 0.78%
CSCCC(c1nnnn1C(C)(C)C)N1CCC(n2c(=O)[nH]c3ccccc32)CC1 (stereo not given) | 19.1% (active)
CCc1nnc(NS(=O)(=O)c2ccc(N=Cc3c(O)n(-c4ccccc4)c(=O)[nH]c3=O)cc2)s1 | 4.11%

Source: PubChem BioAssay AID588664 (The Scripps Research Institute Molecular Screening Center, 2011)
